# Experimental data reported in PubChem BioAssay (NCI).
# The panel holds about 83,000 compounds, 20% with a hit somewhere; the sample as a whole holds those more often.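 Step 1: grow cells in 96-well plates. Step 2: add test compound at a single concentration. Step 3: incubate 48 h. Step 4: record percent growth.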 Values without a mark were called inactive. Active and inactive are the calls of the source. The calls were made as follows: active = growth percent below 10; inactive = the rest.
# Experiments:
# Assay in all cases: NCI-60 one-dose screen, 48 h (100 = growth as untreated, 0 = no growth, -100 = all killed)
# Details in all cases: 10 µM
# NCI-H23 lung = system: NCI-H23 lung
# NCI-H226 lung = system: NCI-H226 lung
# HOP-62 NSCLC = system: HOP-62 NSCLC
# HOP-92 NSCLC = system: HOP-92 NSCLC
# A549/ATCC NSCLC = system: A549/ATCC NSCLC
# 786-0 renal = system: 786-0 renal
# COLO 205 colon = system: COLO 205 colon
# DU-145 prostate = system: DU-145 prostate
# K-562 leukemia = system: K-562 leukemia
# MALME-3M melanoma = system: MALME-3M melanoma
# MDA-MB-231 breast = system: MDA-MB-231 breast
# RXF 393 renal = system: RXF 393 renal
# SF-268 CNS = system: SF-268 CNS
# SF-295 CNS = system: SF-295 CNS
# SF-539 CNS = system: SF-539 CNS
# UACC-257 melanoma = system: UACC-257 melanoma
# M14 melanoma = system: M14 melanoma
# NCI-H522 lung = system: NCI-H522 lung
# NCI-H460 lung = system: NCI-H460 lung
SMILES,growth (NCI-H23 lung),growth (NCI-H226 lung),growth (HOP-62 NSCLC),growth (HOP-92 NSCLC),growth (A549/ATCC NSCLC) [%],growth (786-0 renal),growth (COLO 205 colon),growth (DU-145 prostate),growth (K-562 leukemia),growth (MALME-3M melanoma),growth (MDA-MB-231 breast),growth (RXF 393 renal),growth (SF-268 CNS),growth (SF-295 CNS),growth (SF-539 CNS),growth (UACC-257 melanoma),growth (M14 melanoma),growth (NCI-H522 lung),growth (NCI-H460 lung)
COc1ccc(/C(=N\N)C(=O)c2ccccc2)cc1 (tested in a mixture with another compound),96.8%,95.6%,100%,82.7%,90.4,105%,110%,108%,101%,106%,102%,96.9%,96.2%,89%,114%,90.8%,124%,–,–
CCOc1ccccc1/C=N\N=C(\N)N/N=C/c1ccccc1OCC,23.7%,59.1%,43.7%,46.5%,39.4,21.4%,28.9%,46.1%,16.3%,–,52.5%,-1.54% (active),47.2%,23.4%,17.3%,39.1%,12.7%,7.36% (active),–
Cc1cc(Cl)ccc1Nc1nc(C(F)(F)F)ccc1C(=O)N/N=C/c1c(Cl)cccc1Cl,19%,7.42% (active),-4.74% (active),–,–,-63.5% (active),-52.8% (active),–,7.36% (active),–,-17.2% (active),–,12.8%,-37.7% (active),5.69% (active),13.1%,7.93% (active),-16.7% (active),1.31% (active)
CC(=O)COc1ccc(Cl)cc1Cl,106%,93%,110%,91%,107,103%,114%,106%,–,–,105%,107%,109%,103%,114%,112%,–,107%,–
COc1cc(-c2nn(-c3cccc(NC(=O)CN4CCOCC4)c3)cc2-c2cccnc2)ccc1Cl,90.9%,82.2%,98.9%,50.4%,83.8,94.6%,88.3%,82.3%,42.2%,80.5%,83.1%,85.1%,85.4%,76.8%,87%,93.9%,61%,49.1%,–
COc1nc2c(c(=O)n1C)CN(c1ccccc1)C(=O)C(C)N2 (stereo not drawn),95.7%,95.6%,88.1%,–,99.2,97.5%,115%,114%,101%,–,98.3%,95.2%,97.1%,105%,96.1%,93.5%,95.3%,–,104%
c1ccc(/C(=N\Nc2ccc3ccccc3n2)c2ccccn2)cc1,21.3%,3.53% (active),5.49% (active),–,–,-35.9% (active),26.5%,–,8.58% (active),–,29.8%,–,19.6%,-15.8% (active),-12.4% (active),16%,–,-2.13% (active),5.49% (active)
O=C(c1ccccc1)N(C(=O)c1ccccc1)N1CCCC1,96.4%,92.7%,104%,–,–,110%,110%,113%,101%,–,117%,110%,98.7%,104%,99.9%,–,102%,–,106%
CN1CCN(CCC(=O)Nc2cccc(-n3cc(-c4ccncc4)c(-c4ccc(Cl)c(O)c4)n3)c2)CC1,46.4%,66.6%,53.7%,27.9%,30.2,32.2%,12.8%,25.8%,12.8%,47.6%,-72% (active),30%,50.8%,19.3%,-4.71% (active),46.3%,12.3%,16.9%,–
Nc1cc(-c2ccc(Cl)cc2)nn1-c1nc2ccccc2nc1Cc1ccccc1,81.5%,84.3%,88.8%,–,78,89.5%,109%,–,–,101%,75.1%,78.7%,–,–,99.5%,101%,89.6%,85.7%,–
CC[C@@H](C(=O)[C@H](C)[C@H](O)[C@@H](C)[C@H]1O[C@H]([C@@H](CC)C(=O)N(CC)CC)CC[C@H]1C)C1O[C@]2(C=C[C@@H](O)[C@]3(CC[C@@](C)([C@H]4CC[C@](O)(CC)[C@H](C)O4)O3)O2)[C@H](C)C[C@@H]1C (stereo partly drawn),18.6%,7.49% (active),16.7%,-26.2% (active),20.9,33.5%,-20.2% (active),55.1%,16.2%,-20.1% (active),15.9%,14%,42.1%,-6.82% (active),38.2%,12.4%,11.7%,5.16% (active),–
COc1ccc(-c2n[nH]nc2-c2cc(OC)c3c(c2OC)OCO3)cc1,45.6%,75%,36.1%,8.78% (active),33.3,65.6%,12.9%,10.2%,10.7%,61.7%,32%,-9.08% (active),48.8%,4.67% (active),-2.99% (active),48%,20.6%,-12.8% (active),–
COc1cc(NC(=O)C2=C(N3CCOCC3)/C(=C/c3ccc(Cl)cc3)CC2)cc(OC)c1OC,94.6%,86.1%,102%,65.3%,40.8,93.2%,98.5%,99.4%,49.7%,93.6%,91.6%,–,114%,118%,101%,59.5%,97.3%,29.2%,–
O=C(COc1cccc(/C=C2\CSc3ccccc3C2=O)c1)c1ccc(Cl)cc1,-7.19% (active),80.1%,79.5%,56.5%,40.6,80.3%,96.2%,94.9%,-76.8% (active),-61.9% (active),68.8%,–,29.9%,-28.1% (active),50.6%,-47% (active),-34.7% (active),-76.8% (active),–
CCCCCCCCCCCC[n+]1c(C)cc(N)c2ccccc21,-36.8% (active),11.1%,3.61% (active),-6.03% (active),57,0.277% (active),-66.7% (active),24.2%,-39.5% (active),–,-3.36% (active),-27.7% (active),19.6%,-1.01% (active),16.5%,-17.8% (active),-33.5% (active),-29.7% (active),–
Cc1ccc(C(=O)/C=C/c2ccccc2)s1,109%,93.8%,120%,144%,101,86.7%,134%,92%,108%,–,112%,94.3%,99%,92.6%,132%,121%,86.9%,93.5%,–
CC(=O)N[C@H](C(=O)N[C@@H](CCCNC(=N)N)C(=O)N[C@@H](CCCCN)C(=O)N[C@@H](CCCNC(=N)N)C(=O)NC(C(=O)N[C@@H](CC(C)C)C(=O)N[C@@H](CCCNC(=N)N)C(=O)N[C@@]1(C)CCC/C=C\CCC[C@@](C)(C(=O)N[C@@H](CCCNC(=N)N)C(=O)N[C@@H](CCC(=O)O)C(=O)N[C@@H](CC(C)C)C(=O)N[C@H](C(=O)N[C@@H](CCC(=O)O)C(N)=O)C(C)C)NC(=O)[C@H](CCC(N)=O)NC(=O)[C@H](CC(C)C)NC(=O)[C@H](CC(C)C)NC1=O)[C@@H](C)O)C(C)C (stereo partly drawn),-34.6% (active),7.17% (active),–,-76% (active),27.8,-85.6% (active),-53% (active),-58.3% (active),-44.5% (active),-68.7% (active),-52.1% (active),-43.9% (active),-80.9% (active),-4.34% (active),-78% (active),–,–,36.5%,-63.6% (active)
CCC(CC)n1c(C)cc(=O)n1C(CC)CC,101%,99.1%,96.1%,99.9%,101,105%,115%,113%,105%,142%,109%,111%,100%,100%,96.7%,106%,110%,106%,–
